Pf growth 96h: P. falciparum growth inhibition at 96 hour, primary screen for plastid delayed-death inhibitors; 6.9% of 320,000 active; P. falciparum luciferase reporter growth, 96 h; Potency, µM (titrated, usually from 28.7 µM), most hits filed as inhibitors
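Readout is luminescence from an integrated firefly luciferase in P. falciparum. Red cells, 2% hematocrit and 0.05% parasitemia final, were cultured with compound through two parasite generations (96 hours) at 37 C, 5% CO2.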
Pf growth 48h: P. falciparum growth inhibition at 48 hours (one generation); P. falciparum luciferase growth in erythrocytes, 48 h; Potency, µM (series often up to 28.7 µM), most hits filed as inhibitors; 5.9% of 310,000 active
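Firefly luciferase activity from engineered P. falciparum reports growth; inhibitors lower the luminescent signal. Cultures contained 2% hematocrit erythrocytes at 0.1% final parasitemia.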
NS1 function inh: influenza NS1 inhibition | AID 2326 | 0.4% of 270,000 active | Potency, µM (series often up to 46.1 µM); calls by dose curve; also: actives are rising curves; nearly all actives have a fitted effect of over 50% in size
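Read-out: OD600 growth recovery of NS1-expressing budding yeast. Cells grown overnight at 30C in -URA glucose medium, washed, resuspended and diluted 1:100 in 2% galactose assay medium, pH 6.0. Same strain lacking NS1 served as positive control.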
Cycloheximide cs: counter-screen hit for Shiga toxin inhibitors, cycloheximide. cell reporter, cycloheximide protein synthesis inhibition counterscreen. max response, %. 12% of 300,000 active. AID 2314; in the data active = max response mostly above about 13%, no sharp cut-off; inactive = mostly below about 14%; also: read at 38.3 µM for the half of the compounds with a filed dose
FBPA Giardia inh: blocks Giardia fructose-bisphosphate aldolase activity. AID 2451. A8B2U2. purified Giardia FBPA. Potency, µM (top dose mostly 59.6 µM), most hits filed as inhibitors. 0.71% of 290,000 active; also: nearly all actives have a fitted effect of over 55% in size
Target sequence (A8B2U2 whole entry, looked up): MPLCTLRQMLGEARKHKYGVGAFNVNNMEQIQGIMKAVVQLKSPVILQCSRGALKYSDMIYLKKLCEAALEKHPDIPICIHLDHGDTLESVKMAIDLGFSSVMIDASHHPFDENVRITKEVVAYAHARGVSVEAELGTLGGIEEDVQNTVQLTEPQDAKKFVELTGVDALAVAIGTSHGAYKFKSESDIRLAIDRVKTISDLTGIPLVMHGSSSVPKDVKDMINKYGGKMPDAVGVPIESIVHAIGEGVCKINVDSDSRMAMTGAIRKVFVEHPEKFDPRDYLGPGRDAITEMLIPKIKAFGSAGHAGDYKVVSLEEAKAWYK
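40 nM FBPA preincubated 10 min at RT with compound (up to 57.5 uM final), then substrate plus GAPDH/TPI/NAD/arsenate coupling and diaphorase/resazurin added. Fluorescence read after 20 min at RT, 525/598 nm.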
Shiga toxin inh: blocks Shiga toxin action in Vero cells; Vero cells, Shiga toxin protein synthesis inhibition reporter; inhibition, % at 38.7 µM; 9.2% of 290,000 active; AID 2315; in the data active = inhibition mostly above about 28%, no sharp cut-off; inactive = mostly below about 43%
Of the large screens only hits and unclear results are named; the others gave an inactive call. A selection: hits, their analogues and other compounds. The true share with any hit is near 21%. Unless noted, calls follow the shape of the dose curve; as a rule, active = well fitted curve in the direction sought with a large enough effect; inconclusive = small, poorly fitted or top-dose-only effect, or another doubt; inactive = no such curve, though single readings can be large; an effect the other way counts as inactive or inconclusive.

O=C(Cn1sc2ccccc2c1=O)N1CCN(C(=O)c2ccco2)CC1	Pf growth 48h inconclusive
COc1ccc(C(=O)Nc2cc3c(cc2Cl)OCCCO3)cc1	Cycloheximide cs 44.8, Shiga toxin inh 93.6 (no result: Pf growth 48h)
COc1ccccc1OCC(=O)NC1CCCCCC1	Pf growth 96h inconclusive, Cycloheximide cs 22, Shiga toxin inh 42
Cc1cc(N2CCOCC2)nc2ccc(NC(=O)CCC(=O)N3CCN(c4ccccc4F)CC3)cc12	Cycloheximide cs 22
Cc1cccc(-n2nnc(C(=O)Nc3ccc(F)cc3)c2N)c1	Cycloheximide cs 51, Shiga toxin inh 79
COCC(=O)N1CCC2(CCCN(Cc3cc(C(F)(F)F)cc(C(F)(F)F)c3)C2)CC1	none (no result: Pf growth 96h, Pf growth 48h, NS1 function inh, Cycloheximide cs, Shiga toxin inh)
O=C(Nc1ccc(N2CCCC2)c(Cl)c1)c1cccs1	Pf growth 96h inconclusive, Pf growth 48h inconclusive, Cycloheximide cs 71, Shiga toxin inh 95
CCc1cccc(NC(=O)C2CCCC2)c1	none
Fc1cccc(NC(=S)NNc2ccccc2)c1	Pf growth 48h inconclusive, Cycloheximide cs 34, FBPA Giardia inh inconclusive, Shiga toxin inh 45
COC(=O)c1ccccc1S(=O)(=O)N1CCC(C(=O)NCc2ccco2)CC1	Pf growth 96h inconclusive (no result: NS1 function inh, Cycloheximide cs, FBPA Giardia inh, Shiga toxin inh)
COc1ccc(C(=O)CSc2nnn(-c3cccc(NC(C)=O)c3)n2)cc1	Pf growth 96h inconclusive, Cycloheximide cs 52, Shiga toxin inh 73
Cc1ccsc1/C=N/NC(=O)Cc1ccc(Cl)cc1	none
c1ccc(N2CCN(c3nc(-c4ccccn4)nc4ccccc34)CC2)cc1	Pf growth 96h 2.9µM, Pf growth 48h 1.9µM
CCC(C)/C(C)=N/NC(=O)CNS(=O)(=O)c1ccc([N+](=O)[O-])cc1 (stereo not given)	Pf growth 96h inconclusive, Pf growth 48h inconclusive (no result: NS1 function inh)
COC(=O)CC1C(=O)NCCN1C(=O)CSc1nc2ccc([N+](=O)[O-])cc2s1 (stereo not given)	Pf growth 96h inconclusive, Pf growth 48h 10µM (no result: NS1 function inh)
COc1ccc(OCCSc2nnc(CC(=O)Nc3cccc(Cl)c3Cl)n2C)cc1	Cycloheximide cs 23 (no result: Pf growth 48h)
CCc1nc2c(sc3nc4c(cc32)COC(C)(C)C4)c(=O)n1Cc1ccccc1	Pf growth 96h inconclusive, Pf growth 48h inconclusive
COc1cc(S(=O)(=O)N(Cc2cccc(OC)c2OC)CC2CCCO2)ccc1-n1cnnn1 (stereo not given)	Pf growth 96h inconclusive, Pf growth 48h inconclusive
COc1cccc(-c2nn(-c3ccccc3)cc2CNC(C)Cn2cncn2)c1 (stereo not given)	Pf growth 96h 10µM, Cycloheximide cs 34, Shiga toxin inh 111
CC(=O)c1ccc(OCc2cc(=O)n3ccsc3n2)cc1	Cycloheximide cs 38, Shiga toxin inh 63
O=C(COC(=O)CCC(=O)c1cccs1)Nc1ccccc1[N+](=O)[O-]	none (no result: NS1 function inh)
Fc1ccc(C2=CCN(C(c3ccc(Cl)cc3)c3nnnn3Cc3ccccc3)CC2)cc1 (stereo not given)	Pf growth 48h 11.7µM
CN(Cc1cccnc1)Cc1cn[nH]c1-c1ccc(-c2ccccc2)cc1	Pf growth 48h inconclusive, Cycloheximide cs 6.6
Cc1ccc2c(CSc3nnnn3C)cc(=O)oc2c1	none
CCN(CC)CCNC(=O)c1cc2c(-c3ccc(Cl)cc3)nn(C)c2s1	none (no result: Pf growth 48h)
O=C(c1ccncc1)N1CCC[C@@]2(CCN(Cc3ccncc3)C2)C1	none (no result: Pf growth 96h, Pf growth 48h, NS1 function inh, Cycloheximide cs, Shiga toxin inh)
Cc1nc(C)c(-c2ccc(SCc3ccc(Cl)cc3)nn2)s1	none
CCNC(=S)N/N=C(\C)c1cc2ccccc2o1	Pf growth 96h inconclusive, Pf growth 48h inconclusive, Cycloheximide cs 18
COc1cc(OC)c2ccc(=O)oc2c1C(CCN1CCCC1)c1ccc(N(C)C)cc1 (stereo not given)	Pf growth 96h inconclusive, Pf growth 48h inconclusive
COc1ccc2[nH]c(=O)c(CNc3cc(C)ccc3C)cc2c1	Cycloheximide cs 14, FBPA Giardia inh inconclusive, Shiga toxin inh 43
CCSc1cc(N2CCOCC2)nc(-c2ccc(Cl)cc2)n1	none
COc1ccc(C(=O)Nc2ccnn2C2CCN(C(=O)c3cccnc3)CC2)cc1	Pf growth 96h inconclusive, Cycloheximide cs 30, Shiga toxin inh 60 (no result: FBPA Giardia inh)
O=C(NCc1ccccc1)C(c1ccc(F)cc1)N(C(=O)c1csnn1)C1CCCC1 (stereo not given)	Pf growth 96h inconclusive
COc1ccc(OCC(=O)N/N=C(\C)c2cc3ccccc3o2)cc1	Cycloheximide cs 26, Shiga toxin inh 57
CCc1nc(SCCO)c2oc3ccccc3c2n1	Pf growth 48h inconclusive
CCn1cc(/C=N\NC(=O)c2csc3ccccc23)c(C)n1	Cycloheximide cs 44 (no result: Pf growth 48h)
CCCN1C2CCCC1CC(NC(=O)c1cc(OC)cc(OC)c1)C2 (stereo not given)	Pf growth 96h inconclusive, Pf growth 48h inconclusive
COc1ccc2[nH]c(=O)c(CNc3ccc(C)cc3C)cc2c1	Cycloheximide cs 30, FBPA Giardia inh inconclusive, Shiga toxin inh 70
CSc1nc2ccc(NS(=O)(=O)c3cccc(Cl)c3Cl)cc2s1	Cycloheximide cs 17
CC(C)(C)C(=O)COC(=O)c1cc2ccccc2cc1O	Cycloheximide cs 25 (no result: Pf growth 96h)
CCc1nc(SCc2nc3ccccc3[nH]2)c2oc3ccccc3c2n1	Pf growth 96h inconclusive, Cycloheximide cs 14 (no result: Pf growth 48h)
Cc1nc2ccc(NS(=O)(=O)c3ccccc3Cl)cc2s1	none (no result: NS1 function inh, Cycloheximide cs, FBPA Giardia inh, Shiga toxin inh)
O=C(/C(=C/O)N=Nc1ccccc1)c1ccc(Cl)cc1	none (no result: NS1 function inh)
Cc1ccsc1C=Nc1ccc(O)cc1	Pf growth 48h inconclusive, Cycloheximide cs 15, FBPA Giardia inh 5.6µM
CCCN1C2CCCC1CC(NC(=O)Nc1cccc(C(C)=O)c1)C2 (stereo not given)	Pf growth 96h inconclusive, Pf growth 48h inconclusive
O=C(NNC(=O)c1ccco1)c1ccc(NS(=O)(=O)c2cccs2)cc1	none (no result: NS1 function inh, Cycloheximide cs, FBPA Giardia inh, Shiga toxin inh)
CCOC(=O)[C@@H]1[C@H]2COc3ccccc3[C@H]2N2C(=O)N(c3cccc(F)c3)C(=O)[C@]12C	Pf growth 96h inconclusive
O=C(CN1CCc2ccccc21)Nc1ccc2c(c1)OCCCO2	none (no result: NS1 function inh, Cycloheximide cs, FBPA Giardia inh, Shiga toxin inh)
S=C(NCc1ccccn1)Nc1ccc(Br)cc1Cl	Cycloheximide cs 18, Shiga toxin inh 44
CCCN(CCC)CCCNC(=O)c1cc2c(-c3ccc(OC)c(OC)c3)nn(C)c2s1	Pf growth 48h 2.08µM
COc1cccc([C@@H]2Oc3ccc(OC)cc3C(=O)[C@H]2OC(=O)NS(=O)(=O)c2ccc(F)cc2)c1	none (no result: Pf growth 96h, Pf growth 48h, NS1 function inh, Cycloheximide cs, Shiga toxin inh)
O=C(/C=C/c1ccccc1)NC1CC2CCCC(C1)N2Cc1ccccc1 (stereo not given)	Pf growth 96h 2.3µM, Pf growth 48h inconclusive
CC(=O)NC12CC3CC(C1)CC(C(=O)Nc1nc4c(C)cccc4s1)(C3)C2	Pf growth 96h inconclusive (no result: FBPA Giardia inh)
COc1ccc(C(=O)Nc2ccnn2C2CCN(C(C)CSC)CC2)cc1 (stereo not given)	Pf growth 96h 2.9µM
CCc1cccc(NC(=O)NC2CCCCC2)c1	Cycloheximide cs 23 (no result: Pf growth 96h)
COc1ccc2ccccc2c1/C=N/NC(=S)Nc1cc(S(=O)(=O)N2CCOCC2)ccc1N1CCOCC1	Pf growth 96h 1.7µM, Pf growth 48h 5.2µM, NS1 function inh inconclusive
CC(C)c1ccc(S(=O)(=O)N2CCN(C(=O)CCNC(=O)Nc3ccccc3)CC2)cc1	Pf growth 96h inconclusive, Pf growth 48h 11.7µM (no result: NS1 function inh, Cycloheximide cs, FBPA Giardia inh, Shiga toxin inh)
CCc1ccc(NS(=O)(=O)c2ccc3oc(=O)ccc3c2)cc1	none

Screening data (PubChem)
